From PubChem BioAssay (NCI)
This is part of a sample that, as a whole, favours compounds with a hit. Of some 83,000 tested, about 20% had one in any assay.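 Plates (96-well) were seeded with cells, treated with compound at one concentration, and incubated for 48 hours before percent growth was determined.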 A number with no mark means an inactive call. Activity calls are given as the source filed them.

system: SK-MEL-2 melanoma; test: NCI-60 one-dose screen, 48 h (100 = growth as untreated, 0 = no growth, -100 = all killed); details: 10 µM unless noted
Method: Growth inhibition of the SK-MEL-2 human tumor cell line is measured as a screen for anti-cancer activity. Cells are grown in 96 well plates and exposed to the test compound for 48 hours. Compounds are tested at a single concentration, which is 10^-5 M for most compounds. The reported endpoint is percent growth (GI% or GIPRCNT), where numbers from 0 - 100% represent growth inhibition, and numbers from -100% - 0 represent cell death. For example, a value of 40 represents 60% growth inhibition. A value of 0 means no net growth occurred over the course of the experiment. A value of -40 indicates 40% of cells at the beginning of the experiment died by the end of the experiment. A value of -100 means all cells are dead at the end of the experiment.
NCI-60 Human Tumor Cell Lines Screen was performed using the standard one-dose NCI protocol, which is described in more detail at https://dtp.cancer.gov/discovery_development/nci-60/default.htm.
Compounds with GIPRCNT values below 10 were considered active. Activity score was based on GIPRCNT using the following formula: […]
Score is 0 for GIPRCNT values of 100 or above, 50 for GIPRCNT values of 0, and 100 for GIPRCNT values of -100.

SMILES | growth
CC(C)(C)c1cc(/C=N/NC(=O)c2ccccc2NC(=O)c2cccs2)c(O)c(C(C)(C)C)c1 | 36.9%
COc1ccc(C(=O)C2C(C#N)C(C#N)C3C=Cc4ccccc4N32)cc1 (stereo not given) | 44.5%
N#C/C(=C\c1ccc(Cl)cc1)n1nnc2cc(F)c(F)cc21 | 38.6%
CCOC(=O)c1cc(C(=O)c2ccc(Br)cc2)n2ccc(/C=C/c3cc[n+](CC(=O)c4ccc(OC)cc4)cc3)cc12 | 105%
CC1(C)c2[nH]c3ccccc3c2C[C@]2(C)[C@H]3C(=O)C=C4[C@@H]5C[C@@](C)(C(N)=O)CC[C@]5(C)CC[C@@]4(C)[C@]3(C)CC[C@@H]12 | 81.8%
CCOC(=O)CC1CSC(N/N=C/c2ccc(-n3cccn3)cc2)=N1 (stereo not given) | 113%
COc1ccc(-c2cnc3c(-c4cccc5ncccc45)cnn3c2)cc1 | 76.1%
CCCOc1ccc(/C=N/Nc2cc(C)nc3ccc(Cl)cc23)cc1 | 91.4%
COc1ccc2c(c1)oc1c(C)c3c(c(C)c12)C(=O)N(CCN1CCOCC1)C3=O | 124%
C=C1C(=O)O[C@H]2[C@H]1CC/C(CNC(=O)C(C)c1ccc(CC(C)C)cc1)=C\CC[C@@]1(C)O[C@@H]21 (stereo not given in full) | 32.9%
O=C(/C=C(O)/C=C/c1ccc(SC(F)(F)F)cc1)/C=C/c1ccc(SC(F)(F)F)cc1 | 101%
O=C(O)c1ccc2c(c1)C(=O)N(Cc1ccccc1)C2=O | 106%
Clc1ccc(-c2ccc(CNCC3CCNCC3)o2)c(-c2ccccc2)c1 | -75.7% (active)
O=C(NNc1nc2c(F)cccc2n2cccc12)c1cnccn1 | 48.7%
Nc1c(C(=O)Nc2cccc3cnccc23)sc2nc3c(cc12)C(=O)CCC3 | 77.2%
COc1cccc(-c2nc3occn3c2-c2ccnc(NCCCNS(=O)(=O)c3ccc(C(F)(F)F)cc3)n2)c1 | 92.3%
N#Cc1c(NC(=O)NCc2ccccc2)sc2c1CCCC2 | 45.6%
Nc1nc(Nc2ccccc2SSc2ccccc2Nc2nc(N)nc(-c3cccs3)n2)nc(-c2ccsc2)n1 | 99.1%
Cc1cc(C(=O)/C=C/c2ccc[nH]2)ccc1-n1ccc(C(F)(F)F)n1 | 96.5%
O=S(=O)(NCCCNc1nccc(-c2c(-c3cccc(O)c3)nc3occn23)n1)c1ccc(Cl)cc1 | 52.5%

SMILES | growth
CN(C)CCn1c2ccc(Br)cc2c2nc3ccccc3nc21 | 41.8%
COc1ccc(C(=O)C2C(C#N)C(C#N)C3c4ccccc4C=CN23)cc1 (stereo not given) | 88.5%
COc1ccc(NC(N)=NCCCOc2ccc(F)cc2)cc1 | 93.7%
O=S(=O)(NCCCNc1nccc(-c2c(-c3cccc(F)c3)nc3sccn23)n1)c1cccc(F)c1 | 47.6%
O=C(c1nnc(Nc2ccccc2Br)o1)c1c[nH]c2ccccc12 | 110%
CN(C)c1ccc(Nc2c3ccccc3nc3cc(NC(=O)CCN4CCCC4)ccc23)cc1 | 24%
CC(=O)OC[C@]12CC[C@@H](C(=O)CBr)[C@@H]1[C@H]1CC[C@@H]3[C@@]4(C)CC[C@H](OC(C)=O)C(C)(C)[C@@H]4CC[C@@]3(C)[C@]1(C)CC2 | 92.3%
COC(=O)C(CC=O)C(=O)C(=O)Nc1cccc(C(F)(F)F)c1 (stereo not given) | 109%
CCCN1[C@@H]2CC[C@H]1/C(=C\c1ccc(OC)c(OC)c1)C(=O)/C2=C/c1ccc(OC)c(OC)c1 | 53.6%
O=S(=O)(Nc1ccc(-n2cnc3cc(-c4ccc(O)cc4)ccc32)cc1)c1ccccc1 | 83.2%
O=[N+]([O-])c1ccc(NC(=S)N/N=C/c2cc3ccccc3n3nnnc23)cc1 | 49.3%
COc1ccc(CC(C)=C(c2ccc(OCCN3CCCCCC3)cc2)c2ccc(OCCN3CCCCCC3)cc2)cc1 | -82.2% (active)
COc1cc(/C=N/NC(=O)c2cnn3c2NC(c2ccccc2)C3)ccc1Oc1ccccc1 (stereo not given) | 1.74% (active)
O=C(CCN1CCCC1)Nc1ccc2c(NCCc3ccccc3)c3ccccc3nc2c1 | -58.8% (active)
O=C1c2cccc3c(-c4ccc5c(c4)ncn5C4CCCCC4)ccc(c23)C(=O)N1CCO | 89.5%
COC(=O)/C=C1\S/C(=N\NC(=O)c2cc3ccc2/C=C\c2ccc(cc2)/C=C\3)N(Cc2ccccc2)C1=O | 85.6%
N#Cc1c(NCc2ccccc2I)sc2c1CCCCC2 | 105%
COc1cccc(/C=N/NC(=O)c2cnn3c2NC(c2ccccc2)C3)c1Oc1ccccc1 (stereo not given) | 66.2%
COC(=O)C1=C(C(=O)ON)[C@@H]2C=C[C@@]1([C@@H](Cc1ccccc1)Nc1ccccc1)O2 | 94%
O=C1c2ccc3c4c(ccc(c24)C(=O)N1CCCNCc1ccccc1F)C(=O)N(CCCNCc1ccccc1F)C3=O | -82.9% (active)
